{"source": "PubChem BioAssay (NCATS)", "note": "Values joined by “and” are separate entries in the source; they are usually repeats but may differ in a detail not shown here. Identical values can stand only once. Results filed as inconclusive are left out. Entries that show only a call come without a potency. Active and inactive are the calls of the source. The call rests on the fitted dose curve; in most records, active means well fitted cell-killing curve with a large enough effect; inconclusive means small, poorly fitted or top-dose-only effect; inactive means no such curve, though single readings can be large or run the other way.", "data": [{"test": "qHTS of pediatric cancer cell lines to identify multiple opportunities for drug repurposing: Primary screen for Rh41 cells (AID 1347108); further: nearly all actives have a fitted effect of over 70% in size; further: potency means the concentration at half of the fitted maximal effect", "conditions": "Rh41 rhabdomyosarcoma viability, CellTiter-Glo luminescence, 48 h; series mostly up to 46 µM", "text": "Drug repurposing or repositioning has been offered as a strategy for drug development in oncology programs. This approach has special potential for childhood cancers and other rare or orphan diseases, where the expected return on new drug development has been a disincentive to pharmaceuticals. […] In this project we exploit the poly-pharmacology of drugs to discover new indications via phenotypic screening of a panel of 19 well-characterized cell lines derived from solid tumors seen in children and adolescents. The goal is to identify approved drugs with previously unrecognized anticancer properties that has the potential to reveal new mechanisms and biological processes involved in carcinogenesis or drug resistance. We employed a titration-based paradigm (quantitative high-throughput screening or qHTS), where all compounds were tested at multiple concentrations for their effect on cell viability. Concentration-response curves (CRCs) were derived directly from the primary screen, and both potency and efficacy values were used to identify compounds with robust bioactivity profiles. We screened the NIH Chemical Genomics Center (NCGC) Pharmaceutical Collection (NPC) and Mechanism Interrogation Plate (MIPE) small molecule collections of approved and investigational compounds against these cell lines; and measured metabolically active cells after 48 hours of compound treatment as a proxy for cell viability. […] Assay Submitter: Nathalia J. Martinez, National Center for Advancing Translational Sciences, National Institutes of Health, Rockville, MD, USA; email: natalia.martinez@nih.gov Shen, M et al. Quantitative high-throughput phenotypic screening of pediatric cancer cell lines identifies multiple opportunities for drug repurposing. Oncotarget 2017 Dec 19;9(4):4758-4772. PMID 29435139.\nThe cells were obtained from University of North Carolina (UNC), Pediatric Preclinical Testing Program (PPT), and Coriell Institute (CI). qHTS cell viability assay: Cells were assayed in growth media at a density of 500-1,000 cells/well. Five microliters of cells were dispensed into 1,536-well, white, solid-bottom, TC-treated plates (Greiner Bio One) using a multidrop dispenser and incubated at 37 degrees C, 5% CO2, under a humidified atmosphere for 5 hours. Twenty-three nanoliters of compounds and controls (neutral control DMSO or positive control bortezomib at final concentration of 2.3 µM) were subsequently transferred by Kalypsys pintool. For primary screens, the MIPE collection was tested at 11-point dilutions (final concentrations range from 0.78 nM to 46 µM) and the NPC collection at 8-point dilutions (final concentrations range from 0.59 nM to 46 µM). Compounds tested in follow-up screens were assayed at 11-point dilutions. Cells were incubated for 48 hours, followed by addition of 3 µL of CellTiter-Glo (Promega). After a 15 min incubation at room temperature, samples were analyzed for luminescence intensity using a ViewLux High-throughput CCD imager equipped with clear filters.", "values": [{"compound": "O=C(C1CCCCC1)N1CC(=O)N2CCc3ccccc3C2C1", "note": "(stereo not given)", "Potency": "inactive"}, {"compound": "CC(C)Cc1ccc(C(C)C(=O)O)cc1", "note": "(stereo not given)", "Potency": "inactive"}, {"compound": "CCC1(c2ccccc2)C(=O)NCNC1=O", "Potency": "inactive"}, {"compound": "NC12CC3CC(CC(C3)C1)C2", "Potency": "inactive"}, {"compound": "Fc1ccc([C@@H]2CCNC[C@H]2COc2ccc3c(c2)OCO3)cc1", "Potency": "inactive"}, {"compound": "CC(C)(C)C(=O)Oc1ccc(S(=O)(=O)Nc2ccccc2C(=O)NCC(=O)O)cc1", "Potency": "inactive"}, {"compound": "CCCNCC(O)COc1ccccc1C(=O)CCc1ccccc1", "note": "(stereo not given)", "Potency": "inactive"}, {"compound": "CN(C)c1nc(N(C)C)nc(N(C)C)n1", "Potency": "inactive"}, {"compound": "CN1CCN(C2=Nc3cc(Cl)ccc3Nc3ccccc32)CC1", "Potency": "inactive"}, {"compound": "Cc1cn([C@H]2C=C[C@@H](CO)O2)c(=O)[nH]c1=O", "Potency": "inactive"}, {"compound": "O=C1Cc2cc(CCN3CCN(c4nsc5ccccc45)CC3)c(Cl)cc2N1", "Potency": "inactive"}, {"compound": "O=C(Nc1ccc([N+](=O)[O-])cc1Cl)c1cc(Cl)ccc1O", "Potency": "2.35 µM (active)"}, {"compound": "NC(=O)OCC(COC(N)=O)c1ccccc1", "Potency": "inactive"}, {"compound": "Cc1cc(C(C)(C)C)c(O)c(C)c1CC1=NCCN1", "Potency": "inactive"}, {"compound": "Cc1cn([C@H]2C[C@H](N=[N+]=[N-])[C@@H](CO)O2)c(=O)[nH]c1=O", "Potency": "inactive"}, {"compound": "CN(C)CCC=C1c2ccccc2C=Cc2ccccc21", "Potency": "inactive"}, {"compound": "CN(C)C(=O)C(CCN1CCC(O)(c2ccc(Cl)cc2)CC1)(c1ccccc1)c1ccccc1", "Potency": "18.7 µM (active) and 16.8 µM (active)"}, {"compound": "COc1cc2nc(N3CCN(C(=O)C4COc5ccccc5O4)CC3)nc(N)c2cc1OC", "note": "(stereo not given)", "Potency": "inactive"}, {"compound": "C[C@H]1c2cccc(O)c2C(O)=C2C(=O)[C@]3(O)C(O)=C(C(N)=O)C(=O)[C@@H](N(C)C)[C@@H]3[C@@H](O)[C@@H]21", "Potency": "inactive"}, {"compound": "NCCc1cnc[nH]1", "Potency": "inactive"}, {"compound": "CC(C)C(=O)Nc1ccc([N+](=O)[O-])c(C(F)(F)F)c1", "Potency": "11.8 µM (active)"}, {"compound": "CN1CCC(=C2c3ccccc3C=Cc3ccccc32)CC1", "Potency": "inactive"}, {"compound": "COc1nc(C)nc(Cl)c1NC1=NCCN1", "Potency": "inactive"}, {"compound": "CN1C2CCC1CC(OC(=O)C(CO)c1ccccc1)C2", "note": "(stereo not given)", "Potency": "inactive"}, {"compound": "OCCN1CCN(CCCN2c3ccccc3Sc3ccc(C(F)(F)F)cc32)CC1", "Potency": "inactive"}, {"compound": "COc1cc2nc(N(C)CCCNC(=O)C3CCCO3)nc(N)c2cc1OC", "note": "(stereo not given)", "Potency": "inactive"}, {"compound": "Clc1ccc2nsnc2c1NC1=NCCN1", "Potency": "inactive"}, {"compound": "O=C1c2c(O)ccc(O)c2C(=O)c2c(NCCNCCO)ccc(NCCNCCO)c21", "Potency": "4.18 µM (active) and 9.44 µM (active)"}, {"compound": "Nc1nnc(-c2cccc(Cl)c2Cl)c(N)n1", "Potency": "inactive"}, {"compound": "CCOC(=O)Nc1ccc(NCc2ccc(F)cc2)nc1N", "Potency": "inactive"}, {"compound": "CC[N+](CC)(CC)CCOc1cccc(OCC[N+](CC)(CC)CC)c1OCC[N+](CC)(CC)CC", "Potency": "inactive"}, {"compound": "COc1ccc2c(c1)c(CC(=O)O)c(C)n2C(=O)c1ccc(Cl)cc1", "Potency": "inactive"}, {"compound": "CCN1CCCC1CNC(=O)c1cc(S(=O)(=O)CC)c(N)cc1OC", "note": "(stereo not given)", "Potency": "inactive"}, {"compound": "NC(CO)C(=O)NNCc1ccc(O)c(O)c1O", "note": "(stereo not given)", "Potency": "inactive"}, {"compound": "Cc1cc(C(C)(C)C)cc(C)c1CC1=NCCN1", "Potency": "inactive"}, {"compound": "Cn1c(=O)c2c(ncn2C)n(C)c1=O", "Potency": "inactive"}, {"compound": "CCc1cccc2c3c([nH]c12)C(CC)(CC(=O)O)OCC3", "note": "(stereo not given)", "Potency": "inactive"}, {"compound": "Nc1c2c(nc3ccccc13)CCCC2", "Potency": "inactive"}, {"compound": "CC#C[C@]1(O)CC[C@H]2[C@@H]3CCC4=CC(=O)CCC4=C3[C@@H](c3ccc(N(C)C)cc3)C[C@@]21C", "Potency": "0.743 µM (active)"}, {"compound": "COc1cc2nc(N3CCN(C(=O)c4ccco4)CC3)nc(N)c2cc1OC", "Potency": "inactive"}]}]}
